Data reported in the supplement of paper PMC10811239.

What follows are molecules tested on LEGO organoid PTCC (PTEN-/-; TP53-/-; CDKN2A-/-; CDKN2B-/-) (assay: bioluminescence (viable cell) signal fold change after vs before treatment, normalised to DMSO (ratio); higher = more tumour cell growth / less inhibition). Conditions: 10 µM; treatment time 6 days.
Description: (§1)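 Luc2-labelled iPSC-derived glioblastoma-like organoids (LEGOs, genotypes PT = PTEN-/-;TP53-/-, PTCC = plus CDKN2A/B-/-, PTN = plus NF1-/-) were treated with 10 uM drug for 6 days (applied every other day) at 37 C. Bioluminescence imaging was done before treatment and 2 days after the last dose. BLI signals were normalised to the DMSO control on the same day and then to the pre-treatment signal (N=3).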

Going from Nc1cccc2c1CN(C1CCC(=O)NC1=O)C2=O (stereo unspecified) [Lenalidomide] to CN1[C@@H]2CC[C@H]1C[C@@H](OC(c1ccccc1)c1ccccc1)C2.CS(=O)(=O)O [Benztropine mesylate], the bioluminescence falls from 4.82 to 0.793.

CCCN(CCC)S(=O)(=O)c1ccc(C(=O)O)cc1 [Probenecid] gave a bioluminescence of 1.41.

What follows are molecules tested on LEGO organoid PTN (PTEN-/-; TP53-/-; NF1-/-) in the same assay as above. Conditions: 10 µM; treatment time 6 days.
Description: as §1

Going from N[C@@H]1CONC1=O [D-Cycloserine] to Nc1cccc2c1CN(C1CCC(=O)NC1=O)C2=O (stereo unspecified) [Lenalidomide], the bioluminescence rises from 1.69 to 3.63.

Compared with COc1c(N2CCNC(C)C2)c(F)cc2c(=O)c(C(=O)O)cn(C3CC3)c12 (stereo unspecified) [Gatifloxacin], CC1COc2c(N3CCN(C)CC3)c(F)cc3c(=O)c(C(=O)O)cn1c23 (stereo unspecified) [Ofloxacin] is lower in bioluminescence: 4.79 for the first, 1.19 for the second.

Compared with O=C(NC1CCN(CCCCC2(C(=O)NCC(F)(F)F)c3ccccc3-c3ccccc32)CC1)c1ccccc1-c1ccc(C(F)(F)F)cc1 [Lomitapide], O=C(CCCN1CCC(O)(c2ccc(Cl)cc2)CC1)c1ccc(F)cc1 [Haloperidol] is higher in bioluminescence: 0 for the first, 0.771 for the second.

Going from NS(=O)(=O)c1cc2c(cc1Cl)N=CNS2(=O)=O [Chlorothiazide] to Cc1ccc(Nc2nccc(N(C)c3ccc4c(C)n(C)nc4c3)n2)cc1S(N)(=O)=O.Cl [Pazopanib HCl], the bioluminescence falls from 1.33 to 1.02.

Compared with CO[C@H]1C[C@@H]2CC[C@@H](C)[C@@](O)(O2)C(=O)C(=O)N2CCCC[C@H]2C(=O)O[C@H]([C@H](C)C[C@@H]2CC[C@@H](OC(=O)C(C)(CO)CO)[C@H](OC)C2)CC(=O)[C@H](C)/C=C(\C)[C@@H](O)[C@@H](OC)C(=O)[C@H](C)C[C@H](C)/C=C/C=C/C=C/1C [Temsirolimus], CCc1cc(/C(C)=N/OCc2ccc(C3CCCCC3)c(C(F)(F)F)c2)ccc1CN1CC(C(=O)O)C1 [Siponimod] is lower in bioluminescence: 0.856 for the first, 0.811 for the second.

Going from Nc1cccc2c1C(=O)N(C1CCC(=O)NC1=O)C2=O (stereo unspecified) [Pomalidomide] to CN1CCN(C2=Nc3cc(Cl)ccc3Nc3ccccc32)CC1 [Clozapine], the bioluminescence falls from 1.12 to 0.617.

First: Cc1ccccc1C(OCCN(C)C)c1ccccc1.Cl (stereo unspecified) [Orphenadrine hydrochloride]
Second: Cl.CN(C)CC\C=C1\c2ccccc2CCc2ccccc12 [Amitriptyline hydrochloride]
The bioluminescence of the first is higher: 1.59 for the first, 1.12 for the second.

First: C#CCN[C@@H]1CCc2ccccc21 [Rasagiline]
Second: CCC(=O)NCC[C@@H]1CCc2ccc3c(c21)CCO3 [Ramelteon]
The bioluminescence of the first is lower: 0.976 for the first, 2.06 for the second.

Going from CC1(C)S[C@@H]2[C@H](NC(=O)[C@H](N)c3ccc(O)cc3)C(=O)N2[C@H]1C(=O)O.O.O.O [Amoxicillin trihydrate] to CC(C)Cc1ccc(C(C)C(=O)O)cc1 (stereo unspecified) [Ibuprofen], the bioluminescence rises from 0.841 to 1.57.

First: CSCC[C@@H](N)C(=O)O [Methionine]
Second: N[C@H](C(=O)O)[C@H](O)c1ccc(O)c(O)c1 [Droxidopa]
The bioluminescence of the first is lower: 1.35 for the first, 3.13 for the second.

Going from C/C(O)=C(\C#N)C(=O)Nc1ccc(C(F)(F)F)cc1 [Teriflunomide] to CC(=O)Oc1ccccc1C(=O)O [Aspirin], the bioluminescence falls from 2.32 to 0.737.

Going from CC(C)c1c(C(=O)Nc2ccccc2)c(-c2ccccc2)c(-c2ccc(F)cc2)n1CC[C@@H](O)C[C@@H](O)CC(=O)[O-].CC(C)c1c(C(=O)Nc2ccccc2)c(-c2ccccc2)c(-c2ccc(F)cc2)n1CC[C@@H](O)C[C@@H](O)CC(=O)[O-].[Ca+2] [Atorvastatin Calcium] to CN(C/C=C/c1ccccc1)Cc1cccc2ccccc12.Cl [Naftifine hydrochloride], the bioluminescence rises from 0.0875 to 0.535.

Going from Cl.Cl.OCCOCCN1CCN(C(c2ccccc2)c2ccc(Cl)cc2)CC1 (stereo unspecified) [Hydroxyzine dihydrochloride] to CCc1nn(CCCN2CCN(c3cccc(Cl)c3)CC2)c(=O)n1CCOc1ccccc1.Cl [Nefazodone hydrochloride], the bioluminescence falls from 2.31 to 0.52.

First: COc1cc2ncnc(Nc3ccc(F)c(Cl)c3)c2cc1OCCCN1CCOCC1 [Gefitinib]
Second: COc1cc(C(C)=O)ccc1OCCCN1CCC(c2noc3cc(F)ccc23)CC1 [Iloperidone]
The bioluminescence of the first is higher: 2.43 for the first, 2.12 for the second.

Going from CC(C)NCC(O)COc1ccc(CC(N)=O)cc1 (stereo unspecified) [Atenolol] to CCCN(CCC)S(=O)(=O)c1ccc(C(=O)O)cc1 [Probenecid], the bioluminescence rises from 0.649 to 1.62.

Going from CCCc1nc(C)c2c(=O)[nH]c(-c3cc(S(=O)(=O)N4CCN(CC)CC4)ccc3OCC)nn12 [Vardenafil] to Cc1nc(Nc2ncc(C(=O)Nc3c(C)cccc3Cl)s2)cc(N2CCN(CCO)CC2)n1 [Dasatinib], the bioluminescence rises from 1.29 to 2.

Compared with C[C@H](C(=O)O)c1cccc(C(=O)c2ccccc2)c1 [(S)-(+)-Ketoprofen], CN1[C@@H]2CC[C@H]1C[C@@H](OC(c1ccccc1)c1ccccc1)C2.CS(=O)(=O)O [Benztropine mesylate] is lower in bioluminescence: 0.728 for the first, 0.419 for the second.

First: C=CC(=O)N1CCC[C@@H](n2nc(-c3ccc(Oc4ccccc4)cc3)c3c(N)ncnc32)C1 [Ibrutinib]
Second: Oc1c(I)cc(Cl)c2cccnc12 [Clioquinol]
The bioluminescence of the first is lower: 1.26 for the first, 2.47 for the second.

First: CCc1cc(C(N)=S)ccn1 [Ethinamide]
Second: CO/N=C(\C(=O)N[C@@H]1C(=O)N2C(C(=O)[O-])=C(CSc3nc(=O)c([O-])nn3C)CS[C@H]12)c1csc(N)n1.CO/N=C(\C(=O)N[C@@H]1C(=O)N2C(C(=O)[O-])=C(CSc3nc(=O)c([O-])nn3C)CS[C@H]12)c1csc(N)n1.O.O.O.O.O.O.O.[Na+].[Na+].[Na+].[Na+] [Ceftriaxone sodium]
The bioluminescence of the first is lower: 1.99 for the first, 2.01 for the second.
